Bioassay records: PubChem BioAssay, several laboratories
The list is not random: actives were taken first. Their share in the collection is about 28%.
CYP2C9 act: activators of human CYP2C9; P11712; recombinant CYP2C9, luciferin-H conversion, luminescence; stronger effect = higher value; factor 1 = untreated enzyme, 0 = blocked; activation factor at 5 µM; 96,000 tested, 1.4% active; AID 1024;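 active = activation factor of 2 or more for CYP2C9 at a 5 µM dose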;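 also: 0 = sulfaphenazole-blocked wells and 1 = vehicle-only wells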
CYP2C9 inh: inhibitors of human CYP2C9 | P11712 | CYP2C9 Supersomes, luciferin-H conversion, luminescence | inhibition, % at 5 µM | 96,000 tested, 20% active | AID 777;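 active = blocking of liver enzyme CYP2C9 beyond about 50% at 5 µM, limit read from the data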
CYP2C19 inhib: blocks human cytochrome P450 2C19; 96,000 tested, 21% active; inhibition, % at 5 µM; P33261; CYP2C19 Supersomes, luciferin-H EGE luminescence, 30 min;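 active = CYP2C19 inhibition above a set limit at 5 µM in the primary screen, cut at about 50% in these data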;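 also: plate controls were negative control wells for no effect and 2.5 mM tranylcypromine positive control for full effect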
Target sequence (P33261 whole entry, looked up): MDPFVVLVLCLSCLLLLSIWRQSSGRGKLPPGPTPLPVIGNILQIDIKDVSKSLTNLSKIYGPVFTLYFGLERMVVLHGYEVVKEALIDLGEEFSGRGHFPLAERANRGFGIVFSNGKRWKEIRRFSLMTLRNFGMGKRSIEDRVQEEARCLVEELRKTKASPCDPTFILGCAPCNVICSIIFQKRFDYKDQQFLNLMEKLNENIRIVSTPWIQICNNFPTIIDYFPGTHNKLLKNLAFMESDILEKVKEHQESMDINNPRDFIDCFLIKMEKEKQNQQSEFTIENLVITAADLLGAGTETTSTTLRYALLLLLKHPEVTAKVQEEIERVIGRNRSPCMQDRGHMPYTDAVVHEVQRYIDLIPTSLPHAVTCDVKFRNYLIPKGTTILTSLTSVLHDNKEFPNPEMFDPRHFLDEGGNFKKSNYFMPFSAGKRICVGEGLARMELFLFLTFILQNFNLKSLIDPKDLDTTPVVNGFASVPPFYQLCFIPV
PLK1 kinase inh: PLK1 (human) kinase inhibition; recombinant PLK1 kinase, TR-FRET peptide phosphorylation; inhibition, % at 10 µM; 97,000 tested, 0.53% active;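 active = inhibition of 50% or more in the single-concentration screen; inactive = inhibition below 50%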;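 also: 0% = DMSO max control and 100% = H-89 dihydrochloride min control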
PLK1 PBD inh: inhibitors of human Plk1 polo box domain binding. P53350. Plk1 PBD phosphopeptide binding, fluorescence polarization. AID 693. inhibition, %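 (tested at about 20 µM)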. 97,000 tested, 0.13% active; in the data active = inhibition above about 34%, passing the limit was not always enough
CYP2C19 activ: increases human CYP2C19 enzyme activity. recombinant CYP2C19, luciferin-H EGE luminescence; stronger effect = higher value; 0 = fully inhibited enzyme, 1 = untreated enzyme. activation factor at 5 µM. P33261. 96,000 tested, under 10 active. AID 1025;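 active = activation factor of at least 2 at 5 µM in the primary screen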;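 also: 0 = wells with 2.5 mM tranylcypromine and 1 = vehicle-only wells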
* = called active by the depositor; x = not tested or not shown.

SMILES	CYP2C9 act	CYP2C9 inh	CYP2C19 inhib	PLK1 kinase inh	PLK1 PBD inh	CYP2C19 activ
O=S(=O)(NCCc1csc(-c2cccnc2)n1)c1cccs1	0.3	66*	94*	-14	-14	0.1
COc1cccc(CN(CC2CCCO2)S(=O)(=O)c2ccc(S(=O)(=O)N(C)C)cc2)c1 (centres undefined)	0.5	46	26	-12	-1	0.7
CCOc1ccc(Cl)cc1S(=O)(=O)N1CCN(c2ccc(C)c(C)c2)CC1	0.4	60*	100*	-13	-1	0
C=C(C)COc1ccc(-c2[nH]ncc2-c2ccccc2OC)c(O)c1	0.1	89*	75*	-2	4	0.3
COc1ccc(/C(N)=N/OC(=O)Cc2ccc(OC)c(OC)c2)cc1	0.4	65*	16	-7	27	0.8
O=C1C(=O)N(CCOCCO)C(c2ccccn2)/C1=C(\O)c1ccccc1 (centres undefined)	1.1	-6	-14	-9	-2	1.1
CCOC(=O)CSc1nnc(-c2ccc(S(=O)(=O)N3CCOCC3)cc2)n1-c1ccccc1	0.6	38	13	-10	-14	0.9
Cc1cc(NC(=O)Cn2nc(C(F)(F)F)c3c2CCC3)n(-c2ccccc2)n1	0.4	62*	80*	13	10	0.2
COc1ccc(S(=O)(=O)N(C)CC(=O)NCCC2=CCCCC2)cc1	2.4*	-136	32	7	-8	0.7
Cc1cccc2cc(CN(CC3CCCO3)C(=O)c3ccncc3)c(=O)[nH]c12 (centres undefined)	0.2	83*	89*	x	x	0.1
Cc1cc(NC(=O)c2ccc(N(C)S(=O)(=O)c3ccccc3)cc2)no1	0.6	37	27	-13	8	0.7
CCOC(=O)C1CCN(C(=O)Nc2ccc3nccnc3c2)CC1	x	x	x	1	-9	x
O=C(Nc1ccccc1)c1ccccc1NC(=O)C1CCCCC1	0.7	34	20	-5	-6	0.8
Cn1nnnc1SCC(=O)Nc1ccccc1N1CCOCC1	0.9	9	24	-9	44	0.8
CC(C)N1CC(C(=O)Nc2nc3ccccc3s2)CC1=O (centres undefined)	1	4	-8	-10	0	1.1
CC(=O)c1ccc(Nc2nc(=O)c3cccnc3s2)cc1	0.6	41	25	4	1	0.8
CCCCOC(=O)CSc1n[nH]c(=O)[nH]c1=O	0.8	17	7	-9	0	0.9
Cc1onc(-c2ccccc2)c1C(=O)N1CC(C)OC(C)C1 (centres undefined)	1	-1	12	3	3	0.9
CC1(C)Cc2cccc(OCC(=O)Nc3ccccc3N3CCOCC3)c2O1	0.4	56*	91*	1	-28	0.1
O=S(=O)(c1cccc2cccnc12)N1CCOCC1	4*	-301	39	-9	-4	0.6
CCN(CC)C(=O)CSc1nc(O)c(Cc2ccccc2)c(=O)n1-c1ccccc1	1	-4	-2	1	6	1
C1CCc2nnc(-c3nnc4n3CCCCC4)n2CC1	1.1	-12	-16	-7	15	1.2
CCOC(=O)c1c(C2CCN(C(=O)OCC)CC2)nc2ccccn12	0.3	72*	34	-9	-8	0.7
COc1ccc(NS(=O)(=O)c2ccc3oc(Nc4ccc5c(c4)OCCO5)nc3c2)cc1	0	96*	51*	-7	-31	0.5
O=C(Nc1ccc(Cn2cccn2)cc1)c1ccc(COc2cccc(Br)c2)cc1	0.2	83*	57*	-8	-19	0.4
CC(NC(=O)Cc1cccs1)C(c1cccs1)N1CCN(c2ccccc2F)CC1 (centres undefined)	0.5	54*	38	3	0	0.6
O=C(NCc1ccccc1)c1ccc(-c2ccccc2F)o1	0.5	48	62*	-9	-4	0.4
Nc1nncn1C(=O)CCCOc1ccc(Cl)cc1Cl	0.9	6	65*	x	x	0.4
CN(C)c1ccc(/C=N\NC(=S)SCN2C(=O)C3CCC(C)(C2=O)C3(C)C)cc1 (centres undefined)	x	x	x	-6	19	x
C=CCOc1c(Br)cc(CNn2nnnc2N)cc1OCC	0.9	6	37	-1	-12	0.6
